# Measured values taken from the supplement of paper PMC6555819.
# Legend:
# Experiment in all cases: PBM binding z-score (relative to random genomic background probes); higher = stronger binding; sequences stand for … in GC…GCGATTGACAGCGTAGAATGAAGG
# [1] = test system: FXR:RXRa (NR concentration 270 nM, RXRa partner concentration 90 nM)
# Summary of the method: (§1)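 The probes on custom Agilent 4×180K protein-binding microarrays were double-stranded, with 34-nt variable regions bearing direct-repeat seeds, single-nucleotide variants, half-site ablations and random human genomic background sequences. Incubation lasted 1 h with ligand-free nuclear receptor dimers in PBS pH 7.4, 2% milk, 0.02% Triton X-100, 1 mM DTT, 0.2 mg/mL BSA and 0.4 mg/ml salmon testes DNA. Antibodies against each partner (one per run) detected bound dimers, and fluorescence scans were regression-normalized. Binding z-scores take the random background probes as reference.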
# [2] = test system: LXRa:RXRa (NR concentration 270 nM, RXRa partner concentration 90 nM)
# Summary of the method: as §1
# [3] = test system: LXRa homodimer (NR concentration 270 nM)
# Summary of the method: as §1
# [4] = test system: LXRb:RXRa (NR concentration 270 nM, RXRa partner concentration 90 nM)
# Summary of the method: as §1
# [5] = test system: LXRb homodimer (NR concentration 270 nM)
# Summary of the method: as §1
# [6] = test system: PPARa:RXRa (NR concentration 270 nM, RXRa partner concentration 90 nM)
# Summary of the method: as §1
# [7] = test system: PPARg:RXRa (NR concentration 180 nM, RXRa partner concentration 90 nM)
# Summary of the method: as §1
# [8] = test system: PPARg:RXRa 270nM:90nM, anti-RXR (NR concentration 270 nM, RXRa partner concentration 90 nM)
# Summary of the method: as §1
# [9] = test system: PPARg:RXRa 30nM:10nM, anti-RXR (NR concentration 30 nM, RXRa partner concentration 10 nM)
# Summary of the method: as §1
# [10] = test system: PPARg:RXRa 90nM:30nM, anti-RXR (NR concentration 90 nM, RXRa partner concentration 30 nM)
# Summary of the method: as §1
# [11] = test system: PPARg:RXRa DBDmut IVT, anti-RXR (DBD mutation: RXRa K156A/R161A, NR concentration 270 nM, RXRa partner concentration 90 nM)
# Summary of the method: as §1
# [12] = test system: PPARg:RXRa IVT, anti-PPARg (NR concentration 270 nM, RXRa partner concentration 90 nM)
# Summary of the method: as §1
# [13] = test system: PPARg DBDmut:RXRa IVT, anti-PPARg (DBD mutation: PPARg1 K132A/R137A, NR concentration 270 nM, RXRa partner concentration 90 nM)
# Summary of the method: as §1
# [14] = test system: PPARg DBDmut IVT, anti-PPARg (DBD mutation: PPARg1 K132A/R137A, NR concentration 270 nM)
# Summary of the method: as §1
# [15] = test system: PPARg homodimer (NR concentration 180 nM)
# Summary of the method: as §1
# [16] = test system: PXR:RXRa (NR concentration 270 nM, RXRa partner concentration 90 nM)
# Summary of the method: as §1
# [17] = test system: PXR homodimer (NR concentration 270 nM)
# Summary of the method: as §1
# [18] = test system: RARa:RXR (NR concentration 270 nM, RXRa partner concentration 90 nM)
# Summary of the method: as §1
# [19] = test system: RARa homodimer (NR concentration 270 nM)
# Summary of the method: as §1
# [20] = test system: RARb:RXRa (NR concentration 270 nM, RXRa partner concentration 90 nM)
# Summary of the method: as §1
Sequence,PBM binding z-score [1],PBM binding z-score [2],PBM binding z-score [3],PBM binding z-score [4],PBM binding z-score [5],PBM binding z-score [6],PBM binding z-score [7],PBM binding z-score [8],PBM binding z-score [9],PBM binding z-score [10],PBM binding z-score [11],PBM binding z-score [12],PBM binding z-score [13],PBM binding z-score [14],PBM binding z-score [15],PBM binding z-score [16],PBM binding z-score [17],PBM binding z-score [18],PBM binding z-score [19],PBM binding z-score [20]
TTACCAAGGTGAAGGTCGTAGATCCCTCTGTAGA,0.719,0.647,-0.474,0.573,-0.742,2.43,3.49,3.86,2.16,3.43,1.02,3.32,-0.72,-0.483,-0.867,0.858,-0.255,1.4,-0.36,2.01
ATCTCTAGGTAACCAAGTTCAGTCAATGCCGAAC,0.839,1.13,1.15,1.16,0.769,1.56,0.836,0.815,0.185,0.74,4.07,3.07,0.988,0.947,1.23,2.3,2.93,1.03,1.01,1.34
GCTAGTTGGTCAGTAAAAGGTCACACACCGGTCG,3.43,4.13,4.61,3.79,0.823,4.31,3.03,4.23,2.21,4.37,1.12,2.86,-0.0862,0.91,4.27,4.95,1.3,5.91,3.23,4.19
AGCACGAGGGCAATGAGTTGATAGCACGGGTGGC,0.125,0.129,-0.673,-0.297,-0.733,0.58,0.928,-0.00435,-0.788,-0.265,1.23,0.791,-0.0946,-0.486,-0.285,1.56,5.64,0.00535,-0.029,2.14
ATCTCTAGTTAAAGATAGTTCAGTGAATGCAAAT,0.285,1.29,0.86,0.823,0.612,0.58,0.585,0.484,0.404,0.51,-0.115,0.245,0.633,1.63,0.523,0.98,1.18,1.1,1.54,0.647
CGTCAAAGTTCAACTAAGGTAAGGTAAAGCACGC,7.07,6.11,4.02,3.87,1.73,5.14,5.27,5.34,2.26,4.31,0.313,2.23,0.694,0.769,2.56,5.25,3.24,4.42,1.63,5.2
TCTTGTAGATCGGCAGGTTAAGAAAGCTGGCCAA,0.24,0.472,-0.48,0.25,-0.432,0.736,-0.656,1.28,2.42,2.02,1.25,0.377,-0.018,-0.268,0.0916,0.349,-0.293,0.55,-0.734,0.257
CCGAGTAGATTATGGGGCATTCAGGCAACGGTGA,0.0957,-0.0855,-0.262,0.275,-0.645,0.18,0.487,0.839,0.0845,0.412,0.855,1,-0.628,-0.679,0.156,-0.457,0.0578,-0.525,-0.197,0.0647
